Measured values from the supplement of paper PMC6555819.

Legend:
Assay in all cases: PBM binding z-score (relative to random genomic background probes); higher = stronger binding; sequences stand for … in GC…GCGATTGACAGCGTAGAATGAAGG
[1] = tested on: FXR:RXRa (NR concentration 270 nM, RXRa partner concentration 90 nM)
In short: (§1)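 Probes were double-stranded and carried 34-nt variable regions with direct-repeat seeds, single-nucleotide variants, half-site ablations and random human genomic background sequences, printed on custom Agilent 4×180K protein-binding microarrays. Arrays were incubated 1 h with ligand-free nuclear receptor dimers in PBS pH 7.4, 2% milk, 0.02% Triton X-100, 1 mM DTT, 0.2 mg/mL BSA and 0.4 mg/ml salmon testes DNA. Antibodies against each partner (one per run) detected binding, and scanned fluorescence was regression-normalized. Binding z-scores use the random background probes as reference.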

[2] = tested on: LXRa:RXRa (NR concentration 270 nM, RXRa partner concentration 90 nM)
In short: as §1

[3] = tested on: LXRa homodimer (NR concentration 270 nM)
In short: as §1

[4] = tested on: LXRb:RXRa (NR concentration 270 nM, RXRa partner concentration 90 nM)
In short: as §1

[5] = tested on: LXRb homodimer (NR concentration 270 nM)
In short: as §1

[6] = tested on: PPARa:RXRa (NR concentration 270 nM, RXRa partner concentration 90 nM)
In short: as §1

[7] = tested on: PPARg:RXRa (NR concentration 180 nM, RXRa partner concentration 90 nM)
In short: as §1

[8] = tested on: PPARg:RXRa 270nM:90nM, anti-RXR (NR concentration 270 nM, RXRa partner concentration 90 nM)
In short: as §1

[9] = tested on: PPARg:RXRa 30nM:10nM, anti-RXR (NR concentration 30 nM, RXRa partner concentration 10 nM)
In short: as §1

[10] = tested on: PPARg:RXRa 90nM:30nM, anti-RXR (NR concentration 90 nM, RXRa partner concentration 30 nM)
In short: as §1

[11] = tested on: PPARg:RXRa DBDmut IVT, anti-RXR (DBD mutation: RXRa K156A/R161A, NR concentration 270 nM, RXRa partner concentration 90 nM)
In short: as §1

[12] = tested on: PPARg:RXRa IVT, anti-PPARg (NR concentration 270 nM, RXRa partner concentration 90 nM)
In short: as §1

[13] = tested on: PPARg DBDmut:RXRa IVT, anti-PPARg (DBD mutation: PPARg1 K132A/R137A, NR concentration 270 nM, RXRa partner concentration 90 nM)
In short: as §1

[14] = tested on: PPARg DBDmut IVT, anti-PPARg (DBD mutation: PPARg1 K132A/R137A, NR concentration 270 nM)
In short: as §1

[15] = tested on: PPARg homodimer (NR concentration 180 nM)
In short: as §1

[16] = tested on: PXR:RXRa (NR concentration 270 nM, RXRa partner concentration 90 nM)
In short: as §1

[17] = tested on: PXR homodimer (NR concentration 270 nM)
In short: as §1

[18] = tested on: RARa:RXR (NR concentration 270 nM, RXRa partner concentration 90 nM)
In short: as §1

[19] = tested on: RARa homodimer (NR concentration 270 nM)
In short: as §1

[20] = tested on: RARb:RXRa (NR concentration 270 nM, RXRa partner concentration 90 nM)
In short: as §1

| Sequence | PBM binding z-score [1] | PBM binding z-score [2] | PBM binding z-score [3] | PBM binding z-score [4] | PBM binding z-score [5] | PBM binding z-score [6] | PBM binding z-score [7] | PBM binding z-score [8] | PBM binding z-score [9] | PBM binding z-score [10] | PBM binding z-score [11] | PBM binding z-score [12] | PBM binding z-score [13] | PBM binding z-score [14] | PBM binding z-score [15] | PBM binding z-score [16] | PBM binding z-score [17] | PBM binding z-score [18] | PBM binding z-score [19] | PBM binding z-score [20] |
| --- | --- | --- | --- | --- | --- | --- | --- | --- | --- | --- | --- | --- | --- | --- | --- | --- | --- | --- | --- | --- |
| CCGACTGGGGCAGAAAGGTTACCTTACCATCCGG | -0.0725 | 0.286 | -0.251 | 0.547 | -1.39 | 1.73 | 1.36 | 2.55 | 0.398 | 1.91 | 1.43 | 1.85 | -1.35 | -1.29 | 0.0892 | 0.658 | -0.611 | 1.48 | -0.873 | 1.5 |
| GCTGCTAGGTCAACTGATGGTCCGCTAAAGCTCG | 3.85 | 2.46 | 0.00165 | 1.92 | -0.00733 | 3.41 | 2.32 | 2.97 | 0.463 | 1.97 | 4.62 | 3.92 | -0.331 | -0.853 | 0.857 | 0.939 | -0.584 | 2.05 | -0.897 | 4.04 |
| TCTTGTAGATCAAAAGAGGTTAAGAAAGTGCGCT | 0.748 | 3.35 | -0.0772 | 1.66 | -0.239 | 1.89 | -0.0297 | 1.59 | 2.62 | 2.16 | 1.47 | 0.83 | 0.0222 | 0.122 | 0.373 | 2.86 | 0.102 | 1.79 | -0.0887 | 0.887 |
| ATCTCTAGGTAAAAGTTCAGTGAATCCCGAGGAT | 0.943 | 1.4 | 1.16 | 1.12 | 0.841 | 4.11 | 8.09 | 7.52 | 8.83 | 8.39 | 1.99 | 3.82 | 1.42 | 1.8 | 1.4 | 2.14 | 1.95 | 1.64 | 0.604 | 2.42 |
| CCAGACAGGTGAAAGGTAGCTCAGTCTGGTACGC | 0.0731 | -0.0262 | -0.504 | 0.0215 | -1.1 | 2.23 | 3.22 | 4.68 | 2.78 | 4.9 | 2.97 | 1.52 | -1.06 | -0.199 | 0.596 | -0.0966 | -0.482 | 0.905 | -0.063 | 0.738 |
| CCGACTGGGGGATAAGGTTACCATAAGCCAGCCC | 0.506 | 2.65 | -0.0985 | 2.4 | 2.01 | 1.91 | 1.43 | 2.38 | 1.06 | 2.07 | 0.611 | 1.85 | 1.28 | 1.34 | 0.934 | 1.15 | -0.306 | 1.64 | 0.448 | 0.896 |
| CCGACTGGGGCAAGGTTACCACAACGCACAGCCA | 0.0767 | 0.351 | -0.32 | 0.671 | -1.11 | 1.98 | 2.91 | 3.54 | 1.2 | 2.55 | 3.33 | 3.56 | 0.0122 | -0.719 | -0.214 | 0.24 | -0.209 | 0.76 | 0.366 | 1.61 |
| CAAACTAGGTCGCCGGAAGGTCAAAGTCCGCATG | 3.54 | 4.14 | 2.85 | 3.54 | 0.401 | 4.61 | 5.39 | 4.95 | 2.29 | 4.13 | 6.5 | 6.56 | 2.57 | 0.739 | 3.61 | 4.72 | 0.959 | 5.67 | 0.693 | 3.94 |
| GATACAGCGTCAAGGCCAGAGTACGCGTATTGAT | -0.565 | -0.762 | -0.347 | -0.832 | -0.969 | -0.514 | 0.602 | -0.494 | -0.309 | -0.649 | -0.697 | -0.358 | -0.853 | -0.941 | -0.474 | -0.434 | -0.406 | -0.6 | -0.441 | 0.0727 |
| CAAACTAGGTCAAGAGGTAAAAGTCCGCTTCCCG | 4.11 | 3.15 | 0.451 | 2.2 | 0.356 | 5.2 | 8.8 | 7.58 | 5.87 | 7.82 | 8.5 | 8.39 | 6.02 | 5.32 | 3.74 | 1.92 | 0.28 | 3.43 | 0.988 | 4.19 |
| CCGAGTGGGGCAAAGGTTACCATACTCAGTACGA | 1.45 | 1.82 | 0.144 | 2.37 | -0.506 | 5.65 | 11 | 9.62 | 8.52 | 11 | 4.47 | 6.13 | 0.0641 | -0.366 | 3 | 2.82 | 0.105 | 4.13 | 0.606 | 2.44 |
| TCTCGGAGGACACGAAGGTCAGACCTTTCCAGAG | 1.6 | 1.26 | 0.373 | 1.41 | -0.66 | 2.19 | 0.782 | 1.53 | 2.38 | 2.04 | 1.65 | 0.996 | -0.713 | -0.138 | 1.39 | 2.12 | 0.898 | 2.4 | 0.387 | 3.59 |
| GATACAGGATCAGCTAGAGGCCAGAGTATGGAAA | -0.162 | -0.497 | -0.55 | -0.727 | -1.05 | -0.383 | 0.505 | -0.286 | 0.0459 | 0.0181 | -1.08 | -0.432 | -0.311 | -0.748 | -0.609 | -0.395 | -0.577 | -0.16 | -0.552 | 0.184 |
